The record followed here is paper PMC5540273 (PLoS ONE, 2017).

Holding throughout (conditions): concentration: 1 μM, replicates: in singlicate; n = 1
The subject of test [1] is PRKCQ.
For test [2], the system named is PRKD1.
In test [3] the test system is PRKD2.
Test [4] relates to PRKD3.
Test [5] relates to PRKG1.
In test [6] the test system is PRKG2.
For test [7], the system named is T1, PRKR.
T1 construct: gene EIF2AK2

Test [8] relates to PRKX.
In test [9] the test system is PRP4.
Test [10] deals with T2, PYK2.
T2 construct: gene PTK2B

Test [11] relates to QSK.
The subject of test [12] is RAF1.
Test [13] relates to RET.
For test [14], the system named is RIOK1.
Test [15] deals with RIOK2.
For test [16], the system named is RIOK3.
For test [17], the system named is RIPK1.
The test system of test [18] is RIPK2.
Test [19] has as its system RIPK4.
Test [20] relates to RIPK5.
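Note: KINOMEscan kinase panel screen.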

For `CC1=C(C(=O)Nc2cc3cn[nH]c3cc2F)C(c2ccc(C(F)(F)F)cc2)CC(=O)N1` (centres unmarked) [GSK429286], the “%Inh” value in test [1] is recorded as 28%; in [2], 22%; in test [3], 4%; in test [4], 0%; in [5], 30%; in test [6] it was 0%. The “%Inh” value in test [7] is listed as 0%; in test [8], 87%; in test [9], 7%; in test [10], 10%; in test [11] it was 14%; in test [12] it was 5%. The “%Inh” value in test [13] is 44%; in test [14] it was 34%; in test [15], 23%; in [16], 0%; in test [17], 0%; in test [18], 12%. The “%Inh” value in [19] is recorded as 13%; in test [20] it was 1%.

For the compound `Cc1cccc(-c2nc(-c3ccc(S(C)(=O)=O)cc3)sc2-c2ccnc(NCCc3ccccc3)c2)c1`, the “%Inh” value was 26% in test [1]; 1% in test [2]; 0% in [3]; 0% in test [4]; 20% in [5]; 20% in test [6]. For the same compound, the “%Inh” value was 0% in test [7]; 0% in [8]; 9% in test [9]; 4% in [10]; 0% in [11]; 93.4% in [12]. Also, the “%Inh” value in [13] came out at 30%; in [14], 17%; in test [15], 15%; in test [16], 18%; in [17] it was 3%; in [18] it was 6%. Also, the “%Inh” value in test [19] and in test [20] was 0% each time.

On to `CCn1c(-c2cccnc2O)nc2cnccc21` [SB-736715], for which the “%Inh” value in test [1], in [2], in test [3], in test [4], in [5] and in test [6] was 0% throughout. The “%Inh” value in [7], in [8], in test [9], in [10], in test [11] and in [12] was 0% in each case. In addition, the “%Inh” value in test [13] stood at 5%; in test [14], 6%; in test [15], 0%; in test [16] it was 0%; in test [17], 0%; in test [18], 0%. The “%Inh” value in [19] turned out to be 21%; in [20], 0%.

`Fc1cccc(COc2nnc(-c3ccc4c(c3)CCO4)o2)c1`: the “%Inh” value in [1] was 22%; in [2], 0%; in test [3] it was 1%; in test [4] it was 0%; in [5] it was 0%; in test [6], 0%. Further, the “%Inh” value in test [7] is 0%; in test [8] it was 0%; in test [9] it was 8%; in test [10] it was 10%; in test [11], 7%; in [12] it was 4%. Besides, the “%Inh” value in test [13] is given as 5%; in test [14], 9%; in test [15] it was 0%; in test [16], 0%; in [17] it was 0%; in test [18], 0%. In addition, the “%Inh” value in [19] amounted to 0%; in test [20] it was 15%.

As to `O=C(Nc1n[nH]c2nc(-c3nccs3)c(Br)cc12)C1CC1` [SB-742251], the “%Inh” value came to 32% in [1]; 0% in test [2]; 0% in test [3]; 0% in [4]; 0% in test [5]; 0% in test [6]. The “%Inh” value came out at 0% in test [7]; 0% in test [8]; 51% in [9]; 0% in [10]; 19% in [11]; 8% in [12]. Further, the “%Inh” value is given as 12% in test [13]; 30% in test [14]; 0% in test [15]; 29% in test [16]; 15% in test [17]; 10% in test [18]. Moreover, the “%Inh” value in test [19] was 17%; in test [20], 0%.

As to `O=C(Nc1ccc2c(c1)OCO2)NC1CCN(c2ccnc(Nc3ccc(F)cc3)n2)C1` (centres unmarked) [GSK1379724], the “%Inh” value stood at 0% in test [1]; 16% in test [2]; 5% in [3]; 0% in test [4]; 0% in [5]; 0% in test [6]. In addition, the “%Inh” value in [7] is given as 0%; in test [8], 0%; in [9], 17%; in test [10], 0%; in [11], 8%; in test [12], 16%. For the same compound, the “%Inh” value in test [13] is given as 22%; in [14], 9%; in [15], 0%; in test [16] it was 5%; in test [17], 0%; in test [18] it was 0%. Moreover, the “%Inh” value in test [19] amounted to 11%; in test [20] it was 0%.

As to `Cc1cccc(-c2nc(Nc3cccc(C(N)=O)c3)c3ccccc3n2)n1` [GW876019], the “%Inh” value in [1] turned out to be 0%; in test [2], 64%; in [3], 66%; in test [4] it was 87%; in test [5], 0%; in test [6] it was 0%. Moreover, the “%Inh” value in test [7] is reported as 6%; in test [8] it was 0%; in test [9] it was 11%; in [10] it was 6%; in test [11], 0%; in test [12] it was 17%. The “%Inh” value was 0% in test [13]; 50% in [14]; 0% in test [15]; 26% in [16]; 19% in test [17]; 0% in test [18]. Further, the “%Inh” value in test [19] and in test [20] was 0% in each case.

In the case of `Cc1cccc(-c2nc(C)cc(Nc3ccncc3)n2)n1` [GSK257997], the “%Inh” value in test [1] was 0%; in test [2], 78%; in [3], 80%; in test [4], 85%; in test [5], 0%; in [6] it was 6%. In addition, the “%Inh” value in [7] is reported as 0%; in [8], 1%; in test [9], 13%; in test [10] it was 0%; in [11] it was 0%; in [12], 100%. Besides, the “%Inh” value in test [13] came to 18%; in test [14], 20%; in [15] it was 16%; in test [16], 14%; in test [17], 8%; in test [18], 19%. The “%Inh” value in test [19] is given as 7%; in test [20], 0%.

For `COc1cc(Nc2nccc(N3CCC(NC(=O)Nc4cc(C)ccc4C)C3)n2)cc(OC)c1OC` (centres unmarked) [GSK1379762], the “%Inh” value stood at 0% in test [1]; 0% in [2]; 0% in test [3]; 37% in test [4]; 0% in [5]; 0% in [6]. Moreover, the “%Inh” value in test [7] turned out to be 0%; in test [8] it was 41%; in test [9], 43%; in test [10] it was 3%; in test [11], 0%; in test [12], 19%. Moreover, the “%Inh” value came out at 25% in [13]; 60% in test [14]; 6% in [15]; 34% in test [16]; 4% in test [17]; 8% in test [18]. Further, the “%Inh” value worked out at 18% in test [19] and 0% in test [20].

For the compound `Cc1c(O)cccc1Nc1ccnc2ccc(C(F)(F)F)cc12.Cl` [GW466413], the “%Inh” value in [1] worked out at 0%; in test [2], 0%; in [3], 0%; in test [4], 0%; in test [5] it was 5%; in test [6], 0%. Further, the “%Inh” value in test [7] is on record as 0%; in [8], 0%; in test [9], 4%; in test [10] it was 0%; in test [11] it was 3%; in test [12], 23%. Also, the “%Inh” value in [13] turned out to be 24%; in test [14], 34%; in test [15], 2%; in test [16] it was 0%; in [17], 3%; in test [18], 21%. For the same compound, the “%Inh” value in test [19] and in test [20] was 0% in each case.
